The source of these data is PubChem BioAssay (NCI).

Compounds without any hit were thinned out: in the full panel of roughly 83,000, 20% have a hit.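 The test compound was applied at a single concentration to cells in 96-well plates for 48 hours, and percent growth was recorded.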 Values without a mark were called inactive. The source made the active and inactive calls. How the source made its calls: active means growth percent below 10; inactive means the rest.

The test system of the test is HL-60(TB) leukemia. Kind of test: NCI-60 one-dose screen, 48 h (100 = growth as untreated, 0 = no growth, -100 = all killed). The note with it: 10 µM unless noted.
Consider `CCOC(=O)c1c(-c2ccc(O)cc2)c(C#N)c2c(C#N)c(N)nn2c1N`, for which the growth was 22.5%.
Next, `CCCCc1ccc(C(O)(CCN2CC3CCC(CC3)C2)c2ccccc2)cc1` (stereo not given): 84.5%; `CCOP(=O)(OCC)C1CP(=O)(c2ccccc2)CC(C)=C1Cl` (stereo not given): 92.1%; `CC1=CCC(OC(=O)C(C)(C)CC(O)(C(C)O)C(O)C2(C)C=CC(Cc3ccc(C(C)C)cc3)(C(C)C)CC2)(C(C)C)CC1` (stereo not given): 95.9%.
Under `COc1cc(NC(C)CCCN)c2nc(C)ccc2c1Oc1ccc(F)cc1` (stereo not given) stands 87.9%.
Under `CCOC(=O)c1c(C)oc2ncnc(N3CCN(C(=O)COc4ccc(C(C)(C)C)cc4)CC3)c12` stands 73.9%; under `CCOc1ccc(-n2cc(-c3ccc(N(C)C)cc3)[n+]3c2CCCCC3)cc1`, -0.266% (active).
As for `C=C1C(=O)O[C@H]2[C@H]1CC/C(CNS(=O)(=O)c1cccc3ccccc13)=C\CC[C@@]1(C)O[C@@H]21`, the growth is -31.9% (active).
Next, `O=c1oc2ccccc2cc1-c1nn(-c2ccccc2)cc1-c1nn[nH]n1`: 96.8%; `COc1cc2nc3cc([N+](=O)[O-])ccc3c(NCCNCC(C)O)c2cc1OC` (stereo not given): -16.8% (active).
Next, `O=S(=O)(c1cccc(NC2=Nc3cccc4cccc2c34)c1)N1CCCC1`: 60.8%; `O=S(=O)(NCC[C@@H]1C[C@H]1c1ccc2ccccc2c1)c1ccc(C(F)(F)F)cc1`: 96.5%; `CN(C)CCN1C(=O)c2cccc3c(-c4ccc5ncn(C6CCCCC6)c5c4)ccc(c23)C1=O`: 13.8%.
Under `CC(=O)c1ccc2c3c(n(C)c2c1)CCCC3` stands 93.1%; under `O=C(/C=C/c1cn(-c2ccccc2)nc1-c1ccccc1)OCc1cn(-c2cccc([N+](=O)[O-])c2)nn1`, 93%; under `Cc1c(Cl)cccc1NC(=O)CN1CCOCC1`, 81.7%.
In the case of `C(#Cc1ccccc1C#Cc1ccccn1)c1ccc(OCCCCCCOc2ccc(C#Cc3ccccc3C#Cc3ccccn3)cc2)cc1`, the growth is 14.3%.
`CCCc1n(Cc2ccc3ccccc3c2)c2ccccc2[n+]1Cc1ccc2ccccc2c1`: the growth was -64.2% (active).
Next, `Cc1nn(-c2ccc(-c3ccc(OC(F)(F)F)cc3)cc2)c2nc(-c3ccccc3)nc(N)c12`: 100%; `CC1=C[C@H]2c3c(c(O)c(O)c4oc5c(C)cccc5c(=O)c34)[C@H](c3cc(O)c(O)c4oc5c(C)cccc5c(=O)c34)[C@H]2C(C)(C)C1`: -14.5% (active); `COc1cc(C(=C2O[C@@H]([C@H]3COC(C)(C)O3)[C@H]3OC(C)(C)O[C@@H]23)c2cc(OC)c(OC)c(OC)c2)cc(OC)c1OC`: 107%.
Next, `COc1ccc(CCN2CCCN3C2=Nc2ccccc2S3(=O)=O)cc1`: 3.21% (active); `O=C(Nc1cccc(C2=NCCN2)c1)c1ccc(N=Nc2ccc(C(=O)Nc3cccc(C4=NCCN4)c3)cc2)cc1`: 42.5%; `CCOC(OCC)c1cnc2nc(NC(C)=O)[nH]c(=O)c2n1`: 123%.
Next, `O=c1oc2ccc3ccccc3c2cc1-c1ccnc2[nH]c(=S)[nH]c(=O)c12`: 87.3%.
On to `O=C(c1ccccc1)N1N=C(c2ccc(-n3ccc(C(F)(F)F)n3)cc2)CC1c1ccc[nH]1` (stereo not given), for which the growth is 93.3%.
Under `O=C(Cn1cc(CN2CCN(c3ccnc4cc(Cl)ccc34)CC2)nn1)Nc1cccc([N+](=O)[O-])c1` stands 102%.
Next, `C[n+]1cc2cc3c(cc2c2ccccc21)OCO3`: 87.5%.
Next, `COc1ccc(OC)c(Nc2nc3nonc3nc2Nc2cc(OC)ccc2OC)c1`: 103%; `NC(=O)OCCn1cc(-c2nc(-c3c[nH]c4ncccc34)cs2)c2ccccc21`: 6.14% (active); `CN(Cc1ccccc1)c1nc(Cl)c(C2CC(c3ccc(Cl)cc3)=NN2c2cc(Cl)cc(Cl)c2)s1` (stereo not given): 102%.
As to `CCOC(=O)C(CCC1=NC(C)(C)CC(C)O1)C(=O)OCC` (stereo not given), the growth was 56.4%.
Under `CCN(CC)c1cc(/C=C/c2ccc(OC)c(OC)c2)nc2cc(F)c(F)cc12` stands 112%; under `Cc1ccc(S(=O)(=O)Nc2ccc(-c3cc(-c4cccc(F)c4)c(C#N)c(=O)[nH]3)cc2)cc1`, 87%; under `C#Cc1ccc(-n2c(/C=C/c3ccc4ccccc4n3)nc3ncccc3c2=O)cc1`, -34.6% (active).
On to `c1cc(OCCN2CCCCCC2)ccc1CNc1ccc2nc(CCC3CCCCC3)[nH]c2c1`, for which the growth is 22.9%.
Under `C=C(C)[C@@H]1C[C@H](O)Cc2cc(Cl)cc(Cl)c2N1` stands 112%; under `COc1cc2c(c(OC)c1O)C(=O)C(OC)C(c1ccc(O)c(O)c1)O2` (stereo not given), -28.6% (active); under `CCOC(=O)CNC`, 97.3%.
Next, `O=C(/C=C/c1cccc(O)c1)c1cccc(-n2cc(-c3ccc(Cl)cc3)[nH]c2=O)c1`: -6.19% (active).
